# Data: PubChem BioAssay (NCATS)
# Values joined by “and” are separate entries in the source; they are usually repeats but may differ in a detail not shown here. Identical values can stand only once. Results filed as inconclusive are left out. A number with no mark means an inactive call. Calls come from the whole dose curve; as a rule, active = well fitted curve in the direction sought with a large enough effect; inconclusive = small, poorly fitted or top-dose-only effect, or another doubt; inactive = no such curve, though single readings can be large or run the other way.
# Assay: qHTS Assay for Identifying Gametocytocidal Compounds (AID 743244);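 note: actives lower the fluorescent signal which means gametocytes are killed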
# Conditions: P. falciparum 3D7 stage III-V gametocytes, alamarBlue, 72 h; max response: active compounds read low
# In short: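 3D7 gametocytes, stages III–V, 20,000/well; cpd 72 h, 37 °C/5% CO2; + alamarBlue 24 h; fluor. Ex 525/Em 598.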
# % is set by controls: 0 for no effect and ±100 for the full control effect.
row,Compound,max response
1,COc1ccc2c3c1O[C@H]1[C@H](O)CC[C@H]4[C@@H](C2)N(C)CC[C@@]341,-0.489%
2,CC1(C)C(C=C(Cl)Cl)C1C(=O)OC(C#N)c1cccc(Oc2ccccc2)c1 (configuration not stated),-13.8%
3,O=C(CCCN1CCC2(CC1)C(=O)NCN2c1ccccc1)c1ccc(F)cc1,-9.38% and 8.83%
4,O=c1[nH]cnc2[nH]ncc12,-1.56%
5,COc1cc(CCN)cc(OC)c1OC,17.2%
6,O=C(Nc1ccc(Br)cc1)c1cc(Br)cc(Br)c1O,3.6%
7,CC(C)c1cccc(C(C)C)c1O,-8.91% and 15.4%
8,COP(=S)(OC)Oc1cc(Cl)c(Cl)cc1Cl,-2.95% and 7.49%
9,COc1cccc([C@@]2(O)CCCC[C@@H]2CN(C)C)c1,5.95%
10,CCOP(=S)(OCC)Oc1ccc2c(C)c(Cl)c(=O)oc2c1,-0.845%
11,CCCCCCCCCC(=O)O[C@H]1CC[C@H]2[C@@H]3CCC4=CC(=O)CC[C@@H]4[C@H]3CC[C@]12C,5.38%
12,c1ccc(CN2CCNCC2)cc1,8.43%
